“And” between values parts separate entries of the source, which are not always exact repeats. Equal values may be shown once. The source made the active and inactive calls.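 Rule for the calls, unless noted: active = compounds whose cell count with miR-34 switched on is under 0.7 times the count with it off; inactive = the rest.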

Test [1] can be described thus: sensitizers of A549 cells to miR-34 induction, primary screen, imaging, A549 dox-inducible miR-34, nuclei and caspase counts (AID 1347080). Note: test concentration not given here. As to conditions: A549 miR-34 inducible, Hoechst nuclei count, 48 h.
Test [2] can be described thus: survival rescue of mitochondrial mutant cells in low glucose, primary screen, MELAS cybrids, Rieske KO mouse fibroblasts, CellTiter-Glo (AID 1508586;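 active = mean z-score across replicates of 1.96 or higher in either the MELAS or the Rieske mutant cell line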;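 note: test concentration not given here; z relative to plate mean and SD of compound and empty wells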).
Test [3] in a line: viability rescue of complex I mutant cybrids, primary screen, cell-based, galactose medium, ATP luminescence (AID 1645843;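 active = z-score of at least 1.8 in each of two replicates, scored against plate mean and spread of sample wells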;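 note: positive z means more ATP and so rescue of galactose-driven cybrid death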). The note with it: complex I mutant cybrid cells, 72 h, stronger effect = higher value.
Where [4] appears, read: stronger effect = lower value, cell number ratio, induced over uninduced.
The mark [5] stands for this setting: measured here: relative caspase fold change +Dox/-Dox.
Where [6] appears, read: measured here: total cells with miR-34 induction, stronger effect = lower value.
Where [7] appears, read: measured here: total cells without miR-34 induction.
The mark [8] stands for this setting: MELAS cybrid survival, CellTiter-Glo 48 h, stronger effect = higher value.
Setting [9] is: Rieske KO mouse fibroblast survival, CellTiter-Glo 72 h.

For `O=C(Cn1nnc(-c2ccccc2)n1)Nc1ccnn1Cc1ccccc1`, the fold change in test [1] (setting [4]) was 0.843 (inactive); in test [1] (setting [5]) it was 1.22. Further, the cell count was determined as 7640 in test [1] (setting [6]) and 9060 in test [1] (setting [7]). Further, the z-score in test [2] (setting [8]) was -0.218 (inactive); in test [2] (setting [9]), -0.596; in test [3] it was 0.045 (inactive).
As to `CCn1ncc2[nH]c(-c3c(OC(C)C)ccc4ccccc34)nc21`, the fold change is 0.906 (inactive) in test [1] (setting [4]) and 1.3 in test [1] (setting [5]). Also, the results for the cell count in test [1] (setting [6]) and in test [1] (setting [7]) were 7700 and 8510, respectively. The figures for the z-score in test [2] (setting [8]), in test [2] (setting [9]) and in test [3] were -0.33 (inactive), -0.482 and 0.5 (inactive), respectively.
Consider `CCCn1ncc(-c2ccnc(NCc3cc(CC)no3)n2)c1C`, for which the fold change in test [1] (setting [4]) was 0.843 (inactive); in test [1] (setting [5]) it was 1.57. In addition, the values for the cell count in test [1] (setting [6]) and in test [1] (setting [7]) were 6710 and 7960, respectively. The z-score in test [2] (setting [8]) is -0.178 (inactive); in test [2] (setting [9]), -0.0436; in test [3], -0.59 (inactive).
In the case of `Cc1cccc(CN2CCN(c3ncnc4sccc34)CC2=O)c1`, the fold change in test [1] (setting [4]) is 0.946 (inactive); in test [1] (setting [5]) it was 2.04. The cell count was determined as 4670 in test [1] (setting [6]) and 4940 in test [1] (setting [7]). Further, the z-score in test [2] (setting [8]) was -0.529 (inactive); in test [2] (setting [9]), -0.501; in test [3], 2.43 (inactive).
Regarding `Cc1nonc1CN(C)c1ncnc2nc[nH]c12`, the fold change was 0.907 (inactive) in test [1] (setting [4]) and 0.714 in test [1] (setting [5]). Besides, the figures for the cell count in test [1] (setting [6]) and in test [1] (setting [7]) were 9230 and 10200, respectively. Moreover, the z-score was -0.379 (inactive) in test [2] (setting [8]), -0.0852 in test [2] (setting [9]) and -0.565 (inactive) in test [3].
With `CCOc1cc(CC(=O)NC(CC(C)C)c2ccccc2N2CCCCC2)ccc1C(=O)O` (stereo not given), the fold change in test [1] (setting [4]) was 0.993 (inactive) and 0.919 (inactive); in test [1] (setting [5]), 2 and 0.721. For the same compound, the cell count in test [1] (setting [6]) was 8780 and 7660; in test [1] (setting [7]), 8840 and 8340. The results for the z-score in test [2] (setting [8]), in test [2] (setting [9]) and in test [3] were -0.382 (inactive), 0.561 and 1.65 (inactive), respectively.
Take `Cn1c(=O)c(O)c(O)c2ccccc21`: the results for the fold change in test [1] (setting [4]) and in test [1] (setting [5]) were 0.815 (inactive) and 0.99, respectively. The cell count in test [1] (setting [6]) stood at 4980; in test [1] (setting [7]) it was 6110. Moreover, the z-score in test [2] (setting [8]) was -0.227 (inactive); in test [2] (setting [9]), -0.541; in test [3], -2.27 (inactive).
In the case of `CC(C)c1nc(CN(C)C(=O)NC(C(=O)NC(Cc2ccccc2)CC(O)C(Cc2ccccc2)NC(=O)OCc2cncs2)C(C)C)cs1` (stereo not given), the fold change in test [1] (setting [4]) was 0.948 (inactive) and 0.95 (inactive); in test [1] (setting [5]), 1.44 and 0.946. Moreover, the cell count in test [1] (setting [6]) is 7230 and 6000; in test [1] (setting [7]) it was 7630 and 6320. Further, the z-score in test [2] (setting [8]) is -0.434 (inactive); in test [2] (setting [9]) it was 0.643; in test [3], -0.03 (inactive).
Regarding `Cn1c(=O)c2c(nc(N3CCNCC3)n2Cc2ccccc2)n(C)c1=O`, the fold change in test [1] (setting [4]) was 0.839 (inactive); in test [1] (setting [5]), 0.525. The cell count in test [1] (setting [6]) worked out at 7900; in test [1] (setting [7]), 9410. In addition, the z-score is -1.69 (inactive) in test [2] (setting [8]), -0.314 in test [2] (setting [9]) and 0.525 (inactive) in test [3].
As to `Cc1nsc(NC(=O)NC2CCc3ccccc3C2)n1` (stereo not given), the figures for the fold change in test [1] (setting [4]) and in test [1] (setting [5]) were 0.899 (inactive) and 1, respectively. For the same compound, the cell count is 3190 in test [1] (setting [6]) and 3550 in test [1] (setting [7]). Moreover, the values for the z-score in test [2] (setting [8]), in test [2] (setting [9]) and in test [3] were -0.269 (inactive), -0.339 and 1.48 (inactive), respectively.
Take `OB(O)c1ccccc1`: the fold change was 0.876 (inactive) in test [1] (setting [4]) and 0.386 in test [1] (setting [5]). In addition, the values for the cell count in test [1] (setting [6]) and in test [1] (setting [7]) were 7850 and 8950, respectively. Further, the z-score in test [2] (setting [8]) is -0.818 (inactive); in test [2] (setting [9]), 0.216; in test [3], 0.615 (inactive).
Consider `O=S(=O)(O)CCCSc1nc2ccccc2s1`, for which the fold change in test [1] (setting [4]) is 0.906 (inactive); in test [1] (setting [5]), 0.489. For the same compound, the cell count in test [1] (setting [6]) turned out to be 8800; in test [1] (setting [7]) it was 9700. For the same compound, the z-score in test [2] (setting [8]) was -0.268 (inactive); in test [2] (setting [9]), -0.142; in test [3], 0.7 (inactive).
Take `O=c1cc(-c2cccnc2)nc(-c2ccc(CN3CCCC(CO)C3)cc2)[nH]1` (stereo not given): the fold change was 0.899 (inactive) in test [1] (setting [4]) and 2.12 in test [1] (setting [5]). Moreover, the cell count in test [1] (setting [6]) is 7730; in test [1] (setting [7]) it was 8590. The values for the z-score in test [2] (setting [8]), in test [2] (setting [9]) and in test [3] were -0.0299 (inactive), -0.608 and -0.56 (inactive), respectively.
As to `Cc1nc2ccc(-c3ncnc4sccc34)cc2c(=O)[nH]1`, the fold change was 0.886 (inactive) in test [1] (setting [4]) and 1.29 in test [1] (setting [5]). The cell count amounted to 9390 in test [1] (setting [6]) and 10600 in test [1] (setting [7]). The results for the z-score in test [2] (setting [8]), in test [2] (setting [9]) and in test [3] were 0.107 (inactive), 0.235 and -0.465 (inactive), respectively.
With `CCN(Cc1nccn1C)C(=O)c1cc(-c2cnc(C)nc2)nc2cc(F)ccc12`, the values for the fold change in test [1] (setting [4]) and in test [1] (setting [5]) were 0.881 (inactive) and 1.32, respectively. Also, the cell count in test [1] (setting [6]) was determined as 8950; in test [1] (setting [7]), 10200. Besides, the values for the z-score in test [2] (setting [8]), in test [2] (setting [9]) and in test [3] were -0.0942 (inactive), -0.488 and -0.2 (inactive), respectively.
Turning to `Cc1nsc(NC(=O)N2CCC(C(O)CC(C)C)CC2)n1` (stereo not given), the fold change was 0.832 (inactive) in test [1] (setting [4]) and 2.21 in test [1] (setting [5]). For the same compound, the figures for the cell count in test [1] (setting [6]) and in test [1] (setting [7]) were 6540 and 7860, respectively. Moreover, the z-score was 0.507 (inactive) in test [2] (setting [8]), -0.186 in test [2] (setting [9]) and -0.63 (inactive) in test [3].
With `COC1C=CO[C@@]2(C)Oc3c(C)c(O)c4c(O)c(c5c(c4c3C2=O)NC2(CCN(CC(C)C)CC2)N=5)=NC(=O)C(C)=CC=CC(C)C(O)C(C)C(O)C(C)C(OC(C)=O)C1C` (stereo not given in full), the fold change in test [1] (setting [4]) was 0.889 (inactive) and 0.859 (inactive); in test [1] (setting [5]), 1.03 and 1.09. Besides, the cell count in test [1] (setting [6]) was 7260 and 7580; in test [1] (setting [7]) it was 8160 and 8820. The z-score was -0.0325 (inactive) in test [2] (setting [8]), 0.718 in test [2] (setting [9]) and 1.02 (inactive) in test [3].
In the case of `Cc1sc2ncnc(-c3cccc4cccnc34)c2c1C`, the fold change in test [1] (setting [4]) is 0.871 (inactive); in test [1] (setting [5]) it was 1.66. The values for the cell count in test [1] (setting [6]) and in test [1] (setting [7]) were 8110 and 9310, respectively. Also, the z-score in test [2] (setting [8]) was -0.544 (inactive); in test [2] (setting [9]), -0.845; in test [3], 0.64 (inactive).
`CC1OC(OC2C(CO)OC(OC3C(CO)OC(O)C(O)C3O)C(O)C2O)C(O)C(O)C1NC1C=C(CO)C(O)C(O)C1O` (stereo not given): the fold change in test [1] (setting [4]) is 0.923 (inactive) and 1.03 (inactive); in test [1] (setting [5]), 1.2 and 0.703. In addition, the cell count in test [1] (setting [6]) was 9530 and 7300; in test [1] (setting [7]) it was 10300 and 7090. Further, the z-score in test [2] (setting [8]) was -0.375 (inactive); in test [2] (setting [9]), -0.157; in test [3], 0.475 (inactive).
`O=C(O)CCc1c(C(=O)O)[nH]c2cc(Cl)cc(Cl)c12`: the fold change is 0.85 (inactive) in test [1] (setting [4]) and 0.683 in test [1] (setting [5]). In addition, the cell count amounted to 8390 in test [1] (setting [6]) and 9880 in test [1] (setting [7]). Besides, the figures for the z-score in test [2] (setting [8]), in test [2] (setting [9]) and in test [3] were 0.688 (inactive), 0.122 and 0.585 (inactive), respectively.

The values above are taken from PubChem BioAssay.
